From PubChem BioAssay come the findings set out here.

Calls of active or inactive are those of the source. Unless noted, no stated cut-off is given here; in the data, active means inhibition above about 31%; inactive means the rest.

Test [1] can be described thus: reduced viability of SK-BR-3 breast cancer cells – cell-based, 24 h, human, pilot screen (AID 572;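 active means viability at or below 10% of carrier control in both of two separate runs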;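 further: compound exposure lasted between 18 and 24 h rather than exactly 24 h; 100% = carrier-treated control wells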). Particulars: SK-BR-3 viability, CellTiter-Glo luminescence, at 10 µM, stronger effect = lower value.
Test [2] in a line: H69AR cell proliferation blockers – human, duplicate replicates, primary screen (AID 580;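 active means viability at or under a set limit in both replicates, limit being median viability minus 3 SD, cut at about 48% in these data, passing the limit was not always enough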;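 further: 100% = mean luminescence of untreated wells and 0% = no signal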). Particulars: H69AR lung tumor cells viability, ATP luminescence, 72 h; at 10 µM; stronger effect = lower value.
Test [3] is described as follows: MRP1 drug-resistance reversers in H69AR cells – cell-based, doxorubicin co-treatment, pilot screen (AID 601;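 active means viability loss from added drug above about 55%, and viability with drug at most 40%, in both replicates, limit read from the data, passing the limit was not always enough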). The note with it: CellTiter-Glo, 72 h, at 10 µM; for differential viability (reversal): stronger effect = higher value.
Test [4] can be described thus: yeast transport mutant growth inhibition pilot in 384-well plates, post-Golgi transport modulator project (AID 636). Particulars: absorbance 615 nm, about 18 h, stronger effect = higher value.
A short description of test [5]: growth suppression of yeast trafficking mutant, preliminary HTS, modulators of trafficking downstream of Golgi apparatus project, 1536-format plate, OD 615 nm (AID 637; in the data active means inhibition above about 30%). Particulars: yeast transport mutant growth, absorbance 615 nm, 18 h; stronger effect = higher value.
The nature of test [6]: HUVEC growth inhibition – cell-based, human, primary screen (AID 575;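 active means viability at or below 30% in both replicate assays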;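 further: 100% = median of untreated cell wells with 0.1% DMSO on each plate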). The note with it: HUVEC proliferation, CellTiter-Glo luminescence, 72 h; at 10 µM; stronger effect = lower value.
Setting [7] is: H69AR cells + 2 uM doxorubicin, measured here: viability with 2 uM doxorubicin, stronger effect = lower value.
Where [8] appears, read: H69AR cells, compound alone cytotoxicity.

With `N#Cc1ccccc1Cn1c(=O)n(Cc2ccc(C(=O)NCc3ccco3)cc2)c(=O)c2ccccc21`, the viability in test [1] was 73% (inactive); in test [2], 11% (active); in test [3] (setting [7]), 19.4%; in test [3] (setting [8]), 11%. Also, in test [3] (H69AR cells + 2 uM doxorubicin), the differential viability (reversal) was -8.33% (inactive). The inhibition in test [4] is -1.82% (inactive); in test [5], -7.21% (inactive).
In the case of `O=C(Nc1ccc2oc(Cc3ccc(Cl)cc3)nc2c1)c1cccnc1`, the viability in test [1] is 103% (inactive); in test [2], 37.9% (active); in test [3] (setting [7]), 79.4%; in test [3] (setting [8]) it was 37.9%. Besides, the differential viability (reversal) in test [3] (H69AR cells + 2 uM doxorubicin) is -41.5% (inactive). Besides, the inhibition is -1.73% (inactive) in test [4] and -0.55% (inactive) in test [5].
Turning to `COc1ccc(Cl)cc1C(=O)NCCc1ccc(S(=O)(=O)NC(=O)NC2CCCCC2)cc1`, the viability in test [1] was 116% (inactive); in test [2], 93.5% (inactive); in test [3] (setting [7]) it was 103%; in test [3] (setting [8]) it was 93.5%. In test [3] (H69AR cells + 2 uM doxorubicin), the differential viability (reversal) is -9.18% (inactive). Also, the inhibition in test [4] was 0.26% (inactive); in test [5], -1.33% (inactive).
For the compound `CCC(=O)Oc1ccc(/C(CC)=C(\CC)c2ccc(OC(=O)CC)cc2)cc1`, the viability in test [1] was 131% (inactive); in test [3] (setting [7]) it was 49.2%; in test [3] (setting [8]), 8.75%. Besides, the differential viability (reversal) in test [3] (H69AR cells + 2 uM doxorubicin) is -40.5% (inactive). Moreover, the figures for the inhibition in test [4] and in test [5] were -0.39% (inactive) and -4.67% (inactive), respectively.
With `O=P1(O)C=C(c2ccccc2)NC(c2ccccc2)=C1`, the viability in test [6] is 108% (inactive); in test [2], 91.7% (inactive); in test [3] (setting [7]), 96.1%; in test [3] (setting [8]), 91.7%. Also, the differential viability (reversal) in test [3] (H69AR cells + 2 uM doxorubicin) was -4.4% (inactive). For the same compound, the inhibition in test [4] is -4.93% (inactive); in test [5], 0.48% (inactive).
As for `COc1cc2nc(N3CCN(C(=O)c4ccco4)CC3)nc(N)c2cc1OC`, the viability in test [1] is 53% (inactive); in test [3] (setting [7]) it was 28.9%; in test [3] (setting [8]), 15.4%. Besides, the differential viability (reversal) in test [3] (H69AR cells + 2 uM doxorubicin) is -13.4% (inactive). Besides, the inhibition in test [4] was 2.47% (inactive); in test [5], -0.17% (inactive).
For the compound `Cc1cc(=O)[nH]c2c1cnn2Cc1ccccc1`, the viability in test [6] is 116% (inactive); in test [2] it was 98.9% (inactive); in test [3] (setting [7]) it was 93.9%; in test [3] (setting [8]) it was 98.9%. For the same compound, in test [3] (H69AR cells + 2 uM doxorubicin), the differential viability (reversal) was 5.01% (inactive). For the same compound, the values for the inhibition in test [4] and in test [5] were -1.97% (inactive) and -3.33% (inactive), respectively.
Consider `CC(=O)C(Sc1ncnc2c1nnn2-c1ccc(F)cc1)C(=O)N(C)C` (stereo not drawn), for which the viability in test [1] is 136% (inactive); in test [3] (setting [7]), 61%; in test [3] (setting [8]), 48.7%. Also, the differential viability (reversal) in test [3] (H69AR cells + 2 uM doxorubicin) is -12.3% (inactive). Further, the inhibition was -3.12% (inactive) in test [4] and 4.1% (inactive) in test [5].
With `CC(C)Cn1c2c(c(O)c(C(=O)Nc3ncccc3O)c1=O)CCCC2`, the viability in test [1] was 91% (inactive); in test [3] (setting [7]) it was 63.1%; in test [3] (setting [8]) it was 52.4%. In addition, the differential viability (reversal) in test [3] (H69AR cells + 2 uM doxorubicin) was -10.7% (inactive). The inhibition in test [4] is -2% (inactive); in test [5] it was -2.91% (inactive).
For the compound `Cc1ccc2[nH]c3c(c2c1)CN(C(=O)CN1CCN(c2cccc(C)c2C)CC1)CC3`, the viability was 79% (inactive) in test [1], 37.6% in test [3] (setting [7]) and 31% in test [3] (setting [8]). Besides, the differential viability (reversal) in test [3] (H69AR cells + 2 uM doxorubicin) was -6.55% (inactive). Besides, the inhibition in test [4] was 0% (inactive); in test [5], 4.36% (inactive).
With `Cc1cc(-n2c(C)cc(C(=O)CSc3nnnn3-c3ccc(Cl)cc3)c2C)no1`, the viability in test [1] was 81.5% (inactive); in test [3] (setting [7]), 44.3%; in test [3] (setting [8]), 49.2%. Besides, the differential viability (reversal) in test [3] (H69AR cells + 2 uM doxorubicin) was 4.86% (inactive). The inhibition in test [4] is -3.73% (inactive); in test [5] it was -5.56% (inactive).
`CC1CCN(c2nc3c(c(=O)n(C)c(=O)n3C)n2Cc2ccccc2)CC1`: the viability in test [6] is 79.2% (inactive); in test [2], 88.1% (inactive); in test [3] (setting [7]) it was 47%; in test [3] (setting [8]), 88.1%. The differential viability (reversal) in test [3] (H69AR cells + 2 uM doxorubicin) was 41.1% (inactive). For the same compound, the values for the inhibition in test [4] and in test [5] were -2.27% (inactive) and 21.6% (inactive), respectively.
As for `CCOC(=O)c1cc(-c2ccc(N)cc2)sc1N`, the viability in test [6] is 92.5% (inactive); in test [2], 93.4% (inactive); in test [3] (setting [7]), 84.9%; in test [3] (setting [8]), 93.4%. Also, the differential viability (reversal) in test [3] (H69AR cells + 2 uM doxorubicin) is 8.46% (inactive). For the same compound, the inhibition in test [4] is -5.07% (inactive); in test [5], -0.95% (inactive).
Regarding `CCN1CCN(Cc2ccccc2NC(=O)Nc2ccc(C)cc2)CC1`, the viability in test [6] was 89.7% (inactive); in test [2] it was 98% (inactive); in test [3] (setting [7]), 86.8%; in test [3] (setting [8]) it was 98%. Further, the differential viability (reversal) in test [3] (H69AR cells + 2 uM doxorubicin) is 11.2% (inactive). Also, the inhibition in test [4] was -5.92% (inactive); in test [5], -0.16% (inactive).
As for `O=C(c1ccc(CNS(=O)(=O)c2cccc(C(F)(F)F)c2)cc1)N1CCOCC1`, the viability in test [6] was 102% (inactive); in test [2], 92.9% (inactive); in test [3] (setting [7]) it was 80.9%; in test [3] (setting [8]), 92.9%. In test [3] (H69AR cells + 2 uM doxorubicin), the differential viability (reversal) was 12% (inactive). Moreover, the inhibition in test [4] is -8.67% (inactive); in test [5], 1.43% (inactive).
On to `O=C(Cn1nnc2c(cnn2-c2ccc(F)cc2)c1=O)c1ccccc1F`, for which the viability in test [6] is 75.6% (inactive); in test [2], 81.2% (inactive); in test [3] (setting [7]) it was 65.1%; in test [3] (setting [8]), 81.2%. Besides, the differential viability (reversal) in test [3] (H69AR cells + 2 uM doxorubicin) is 16.1% (inactive). The inhibition in test [4] was -3.64% (inactive); in test [5] it was -0.48% (inactive).
With `Cc1onc(-c2ccccc2)c1C(=O)N1CCCSC1=Nc1ccccc1`, the viability in test [6] is 76.9% (inactive); in test [2], 92.5% (inactive); in test [3] (setting [7]), 86.6%; in test [3] (setting [8]), 92.5%. In addition, the differential viability (reversal) in test [3] (H69AR cells + 2 uM doxorubicin) was 5.92% (inactive). Further, the inhibition in test [4] was -4.55% (inactive); in test [5], 0.63% (inactive).
Regarding `COc1ccc(Cl)cc1N1CCN(CCNC(=O)Nc2ccccc2C)CC1`, the viability in test [1] is 85% (inactive); in test [3] (setting [7]), 71.4%; in test [3] (setting [8]), 48.7%. Also, the differential viability (reversal) in test [3] (H69AR cells + 2 uM doxorubicin) is -22.7% (inactive). The inhibition is -4.93% (inactive) in test [4] and 4.91% (inactive) in test [5].
As to `COc1ccc(NC(=O)N2CCC(O)(c3cccnc3)CC2)c(OC)c1`, the viability is 83.6% (inactive) in test [6], 98.4% (inactive) in test [2], 86.1% in test [3] (setting [7]) and 98.4% in test [3] (setting [8]). For the same compound, the differential viability (reversal) in test [3] (H69AR cells + 2 uM doxorubicin) is 12.3% (inactive). Further, the inhibition is -1.43% (inactive) in test [4] and -1.11% (inactive) in test [5].
As to `CCOC(=O)CSc1nnc(CNC(=O)c2ccc(OC)c(OC)c2)n1C`, the viability in test [6] was 107% (inactive); in test [2], 95.7% (inactive); in test [3] (setting [7]), 97.8%; in test [3] (setting [8]), 95.7%. Further, in test [3] (H69AR cells + 2 uM doxorubicin), the differential viability (reversal) was -2.17% (inactive). Also, the inhibition was -1.82% (inactive) in test [4] and -2.54% (inactive) in test [5].
